Assay results taken from PubChem BioAssay AID1851 (National Center for Advancing Translational Sciences (NCATS), 2009).
Hit rate of the full screen: of about 16,000 compounds, about 5,700 (36%) were called active. Roughly 24% stayed inconclusive and do not appear here. Calls follow the shape of the dose curve; as a rule, active = well fitted curve in the direction sought with a large enough effect; inconclusive = small, poorly fitted or top-dose-only effect, or effect the other way; inactive = no such curve, though single readings can be large or run the other way. The list shows a part of the results.

target: Cytochrome P450 1A2 (Homo sapiens) (UniProt P05177); experiment: Cytochrome panel assay with activity outcomes; conditions: recombinant CYP, pro-luciferin dealkylation, luminescence, p450-cyp1a2; series mostly up to 57.1 µM
Sequence (P05177 whole entry, looked up): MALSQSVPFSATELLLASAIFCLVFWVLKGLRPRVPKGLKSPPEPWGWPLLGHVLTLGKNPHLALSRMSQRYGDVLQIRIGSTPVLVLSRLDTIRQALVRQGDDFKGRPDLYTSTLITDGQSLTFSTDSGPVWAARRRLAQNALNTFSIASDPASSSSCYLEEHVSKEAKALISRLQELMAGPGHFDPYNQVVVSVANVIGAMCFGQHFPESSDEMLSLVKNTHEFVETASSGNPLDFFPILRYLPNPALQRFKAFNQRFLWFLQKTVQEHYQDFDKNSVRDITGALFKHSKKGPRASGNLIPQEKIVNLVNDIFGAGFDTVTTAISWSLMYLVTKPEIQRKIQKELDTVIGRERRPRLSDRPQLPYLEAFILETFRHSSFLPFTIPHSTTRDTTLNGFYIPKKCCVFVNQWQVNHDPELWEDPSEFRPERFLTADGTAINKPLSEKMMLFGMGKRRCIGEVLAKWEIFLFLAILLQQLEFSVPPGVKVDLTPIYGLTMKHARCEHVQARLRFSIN
% is scaled to controls: 0 for no effect and ±100 for the full control effect.

Structure (SMILES) | activity, negative = inhibition | AC50
Cc1onc(-c2c(Cl)cccc2Cl)c1C(=O)Nc1ccc2c(c1)OCO2 |  | 3160 nM (active)
Cc1nnc(SCC2=C(C(=O)O)N3C(=O)[C@@H](NC(=O)Cn4cnnn4)[C@@H]3SC2)s1 |  | inactive
Cc1cc(N2CCOCC2)ncc1[N+](=O)[O-] |  | 10000 nM (active)
Cc1nc2c(C)cccn2c1/C(O)=C1\C(=O)C(=O)N(CCN2CCOCC2)C1c1cccs1 (configuration not stated) |  | inactive
Nc1ccc(C(=O)C[C@H](N)C(=O)O)cc1O | -4.16% [at 11.4 µM] (inactive) | 
Cc1ccccc1NC(=S)NC(=O)c1cc(-c2ccccc2)nc2ccccc12 |  | 14100 nM (active)
O=c1c(-c2ccccc2)nc2cnc(Oc3cccc(Cl)c3)nc2n1C1CC1 |  | 1580 nM (active)
CCCCC#Cc1nc(N)c2ncn([C@@H]3O[C@@H](C(=O)NCC)[C@H](O)[C@@H]3O)c2n1 |  | inactive
CC(=C/c1ccccc1)/C=N/n1cnnc1 |  | 2000 nM (active)
NCC[C@H]1CCC[C@H](CCN)N1 |  | inactive
O=C(N/N=C/c1cccc(OCc2ccccc2)c1)c1cccs1 |  | 2240 nM (active)
COc1ccc(N2C(=O)NC(NC(=O)c3ccncc3)(C(F)(F)F)C2=O)cc1 (configuration not stated) |  | inactive
Cn1c(CN2CCCC2)nc2cc(NC(=O)C3CCCCC3)ccc21 |  | inactive
CCN(CC)N=Nc1[nH]nc2nc(C)cc(C)c12 |  | 2510 nM (active)
CCc1ccc(N(C(=O)c2csnn2)C(C(=O)NCc2ccccc2)c2ccco2)cc1 (configuration not stated) |  | inactive
Cc1cc(C)n(-c2nc(NCC(C)O)c3c4c(sc3n2)COC(C)(C)C4)n1 (configuration not stated) |  | 8910 nM (active)
O=C(Nc1cccc(F)c1)N1CCC2(CC1)CCN(C(=O)c1csnn1)CC2 |  | inactive
Cc1ccc(S(=O)(=O)CC#CCOC(=O)c2ccc([N+](=O)[O-])cc2)cc1 |  | 6310 nM (active)
Cc1ccc(C(=O)C(OC(=O)CNS(=O)(=O)c2ccccc2)c2ccccc2)cc1 (configuration not stated) |  | inactive
Cn1c(=O)c2[nH]c(CCCCc3nc4ccccc4[nH]3)nc2n(C)c1=O | -15.8% [at 11.4 µM] (inactive) | 
CC(C)[C@H](N)c1nnc(SC/C=C/c2ccccc2)o1 |  | 631 nM (active)
Cc1cccc(OC(=O)CN2C(=O)C3C4CCC(C4)C3C2=O)c1C (configuration not stated) |  | 12600 nM (active)
CCC1(c2ccccc2)C(=O)NCNC1=O | -3.29% [at 25.6 µM] (inactive) | 
C=C[C@]1(C)C[C@H](OC(=O)CO)[C@]2(C)C3C(=O)CC[C@]3(CC[C@H]2C)[C@H](C)[C@H]1O (some centres not stated) | -21% [at 2.29 µM] (inactive) | 
CC(C)OC(=O)CSc1nc(-c2ccc(F)cc2)nc2ccc(F)cc12 |  | 1120 nM (active)
Cc1noc(C)c1-c1cncnc1N(C)Cc1ccco1 |  | inactive
COc1ccc(-c2cc(C3CCN(c4ccc(C(C)=O)cc4[N+](=O)[O-])CC3)[nH]n2)cc1 |  | 7080 nM (active)
